# Results taken from the supplement of paper PMC8728848.
# About 410 targets per protein were measured; listed, in parts, are those with the strongest signals and a random draw of the rest.
# How the values were obtained:
# Assay in all cases: glycan array binding signal (z-score within array); higher = stronger binding
# Conditions in all cases: glycan notation: IUPAC condensed, linker removed
# [1] = biological target: GalNAc(a1-3)Gal
# Summary of the method: (§1)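 Columns mapping to the same glycan were averaged after glycan names were converted to IUPAC-condensed notation. The data come from 3228 arrays in the Consortium for Functional Glycomics database, limited to those with an available protein sequence. Binding is reported as a within-array Z-score averaged across arrays of one protein sequence and across linkers.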
# [2] = biological target: GalNAc(a1-3)GalNAc
# Summary of the method: as §1
# [3] = biological target: GalNAc(a1-3)GalNAc(a1-3)Gal(a1-4)Gal(b1-4)GlcNAc
# Summary of the method: as §1
# [4] = biological target: GalNAc(a1-3)GalNAc(b1-3)Gal(a1-4)Gal(b1-4)GlcNAc
# Summary of the method: as §1
# [5] = biological target: Glc(b1-4)Glc
# Summary of the method: as §1
# [6] = biological target: Glc(b1-6)Glc
# Summary of the method: as §1
# [7] = biological target: GlcA(b1-3)Gal
# Summary of the method: as §1
# [8] = biological target: GlcA3S(b1-3)Gal(b1-4)GlcNAc(b1-3)Gal(b1-4)Glc
# Summary of the method: as §1
# [9] = biological target: GlcNAc(a1-3)Gal(b1-4)GlcNAc
# Summary of the method: as §1
# [10] = biological target: GlcNAc(a1-4)Gal(b1-4)GalNAc
# Summary of the method: as §1
# [11] = biological target: GlcNAc(a1-4)Gal(b1-4)GlcNAc(b1-3)Gal(b1-4)GlcNAc
# Summary of the method: as §1
# [12] = biological target: GlcNAc(a1-4)Gal(b1-4)GlcNAc(b1-3)Gal(b1-4)GlcNAc(b1-3)Gal(b1-4)GlcNAc
# Summary of the method: as §1
# [13] = biological target: GlcNAc(b1-2)[GlcNAc(b1-4)]Man(a1-3)[GlcNAc(b1-4)][GlcNAc(b1-2)[GlcNAc(b1-6)]Man(a1-6)]Man(b1-4)GlcNAc(b1-4)[Fuc(a1-6)]GlcNAc
# Summary of the method: as §1
# [14] = biological target: GlcNAc(b1-2)[GlcNAc(b1-6)]Man(a1-6)[GlcNAc(b1-2)Man(a1-3)][GlcNAc(b1-4)]Man(b1-4)GlcNAc(b1-4)GlcNAc
# Summary of the method: as §1
# [15] = biological target: GlcNAc(b1-3)Gal(b1-4)GlcNAc(b1-3)Gal(b1-4)GlcNAc(b1-2)Man(a1-3)[GlcNAc(b1-3)Gal(b1-4)GlcNAc(b1-3)Gal(b1-4)GlcNAc(b1-2)Man(a1-6)]Man(b1-4)GlcNAc(b1-4)[Fuc(a1-6)]GlcNAc
# Summary of the method: as §1
# [16] = biological target: GlcNAc(b1-3)Gal(b1-4)GlcNAc(b1-3)Gal(b1-4)GlcNAc(b1-3)Gal(b1-4)GlcNAc(b1-2)Man(a1-3)[GlcNAc(b1-3)Gal(b1-4)GlcNAc(b1-3)Gal(b1-4)GlcNAc(b1-3)Gal(b1-4)GlcNAc(b1-2)Man(a1-6)]Man(b1-4)GlcNAc(b1-4)GlcNAc
# Summary of the method: as §1
# [17] = biological target: GlcNAc(b1-3)Gal(b1-4)GlcNAc(b1-3)Gal(b1-4)GlcNAc(b1-3)Gal(b1-4)GlcNAc(b1-2)Man(a1-3)[GlcNAc(b1-3)Gal(b1-4)GlcNAc(b1-3)Gal(b1-4)GlcNAc(b1-3)Gal(b1-4)GlcNAc(b1-2)Man(a1-6)]Man(b1-4)GlcNAc(b1-4)[Fuc(a1-6)]GlcNAc
# Summary of the method: as §1
# [18] = biological target: Kdn(a2-3)Gal(b1-4)GlcNAc
# Summary of the method: as §1
# [19] = biological target: Neu5Ac(a2-3)Gal(b1-3)GalNAc(b1-3)Gal(a1-4)Gal(b1-4)Glc
# Summary of the method: as §1
# [20] = biological target: Neu5Ac(a2-3)Gal(b1-3)GalNAc(b1-4)[Neu5Ac(a2-8)Neu5Ac(a2-3)]Gal(b1-4)Glc
# Summary of the method: as §1
# [21] = biological target: Neu5Ac(a2-3)Gal(b1-3)[Fuc(a1-4)]GlcNAc(b1-3)Gal(b1-4)[Fuc(a1-3)]GlcNAc
# Summary of the method: as §1
# [22] = biological target: Neu5Ac(a2-3)Gal(b1-4)GlcNAc(b1-3)Gal(b1-4)GlcNAc
# Summary of the method: as §1
# [23] = biological target: Neu5Ac(a2-3)Gal(b1-4)GlcNAc(b1-3)Gal(b1-4)GlcNAc(b1-3)Gal(b1-4)GlcNAc
# Summary of the method: as §1
# [24] = biological target: Neu5Ac(a2-3)Gal6S(b1-4)GlcNAc
# Summary of the method: as §1
# [25] = biological target: Neu5Ac(a2-6)Gal(b1-4)GlcNAc(b1-2)Man(a1-3)[Gal(b1-4)GlcNAc(b1-2)Man(a1-6)]Man(b1-4)GlcNAc(b1-4)GlcNAc
# Summary of the method: as §1
# [26] = biological target: Neu5Ac(a2-6)Gal(b1-4)GlcNAc(b1-3)Gal(b1-4)GlcNAc(b1-3)Gal(b1-4)GlcNAc(b1-2)Man(a1-3)[Neu5Ac(a2-6)Gal(b1-4)GlcNAc(b1-3)Gal(b1-4)GlcNAc(b1-3)Gal(b1-4)GlcNAc(b1-2)Man(a1-6)]GalNAc
# Summary of the method: as §1
# [27] = biological target: Neu5Ac(a2-6)Gal(b1-4)GlcNAc(b1-3)Gal(b1-4)[Fuc(a1-3)]GlcNAc(b1-3)Gal(b1-4)[Fuc(a1-3)]GlcNAc
# Summary of the method: as §1
# [28] = biological target: Neu5Ac(b2-6)GalNAc
# Summary of the method: as §1
# [29] = biological target: Neu5Ac9Ac(a2-6)Gal(b1-4)GlcNAc
# Summary of the method: as §1
binder,measurement,setting,value
"HPA (Helix pomatia), Q575S3 (protein) MWAHLTGLLLICALSLSAAQRAQTGEIDCGSDSSWPKDPSDNPNRDNTREIVKHVTFSPQFCREPKVILSVTTLDAEHTKNLRYEARLKSVSPSGLSASCYSWHDGTIYRMKLSWLAVED",glycan array binding signal (z-score),[1],4.18
same,glycan array binding signal (z-score),[2],4.53
same,glycan array binding signal (z-score),[3],5.04
same,glycan array binding signal (z-score),[4],5.7
same,glycan array binding signal (z-score),[5],-0.26
same,glycan array binding signal (z-score),[6],-0.266
same,glycan array binding signal (z-score),[7],-0.262
same,glycan array binding signal (z-score),[8],-0.256
same,glycan array binding signal (z-score),[9],4.69
same,glycan array binding signal (z-score),[10],1.46
same,glycan array binding signal (z-score),[11],4.37
same,glycan array binding signal (z-score),[12],4.21
same,glycan array binding signal (z-score),[13],0.175
same,glycan array binding signal (z-score),[14],-0.24
same,glycan array binding signal (z-score),[15],-0.243
same,glycan array binding signal (z-score),[16],-0.257
same,glycan array binding signal (z-score),[17],-0.241
same,glycan array binding signal (z-score),[18],-0.262
same,glycan array binding signal (z-score),[19],-0.243
same,glycan array binding signal (z-score),[20],-0.245
same,glycan array binding signal (z-score),[21],-0.209
same,glycan array binding signal (z-score),[22],-0.267
same,glycan array binding signal (z-score),[23],-0.265
same,glycan array binding signal (z-score),[24],-0.273
same,glycan array binding signal (z-score),[25],-0.261
same,glycan array binding signal (z-score),[26],-0.164
same,glycan array binding signal (z-score),[27],-0.253
same,glycan array binding signal (z-score),[28],-0.269
same,glycan array binding signal (z-score),[29],-0.274
